Assay results from PubChem BioAssay (NCI).
Where “and” joins values, the source holds several entries; their conditions need not be identical. Identical values can stand only once. About 79,000 compounds went through this panel and 15% of them were active in at least one assay; those are over-represented in the sample as a whole. Where a structure was tested more than once in an assay, its records may differ in their call. Calls of active or inactive are those of the source. No stated cut-off is given here; in the data, active means growth inhibition above about 70%; inactive means the rest.

Key:
[1] = NCI Yeast Anticancer Drug Screen. Data for the mec2-1 strain (AID 157); conditions: S. cerevisiae mec2-1 strain, stronger effect = higher value
Outline: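 Using mec2-1 yeast: add compound, measure growth, express inhibition versus vehicle-treated cultures.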

[2] = NCI Yeast Anticancer Drug Screen. Data for the rad14 strain (AID 159);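 further: 0% = growth of vehicle-treated control cultures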; conditions: S. cerevisiae rad14 strain growth inhibition, stronger effect = higher value
Outline: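 Inhibition of growth is reported for a repair-deficient yeast mutant following compound treatment, calculated relative to cultures that received vehicle.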

[3] = NCI Yeast Anticancer Drug Screen. Data for the sgs1 mgt1 strain (AID 161);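 further: 0% = growth of cultures given vehicle only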; conditions: S. cerevisiae sgs1 mgt1 strain, stronger effect = higher value
Outline: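 Percent growth inhibition was derived by comparing compound-exposed mutant yeast with vehicle-exposed cultures. The strain carries alterations in DNA damage repair.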

[4] = NCI Yeast Anticancer Drug Screen. Data for the CLN2oe strain (AID 163);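 further: 0% = growth of vehicle-only control cultures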; conditions: S. cerevisiae CLN2oe strain, stronger effect = higher value
Outline: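 Whole-cell yeast growth assay. A strain engineered for altered cell-cycle control received compound, and inhibition relative to vehicle-treated cultures was recorded.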

[5] = NCI Yeast Anticancer Drug Screen. Data for the cln2 rad14 strain (AID 165);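 further: 0% = growth equal to vehicle treated cultures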; conditions: S. cerevisiae cln2 rad14 strain, stronger effect = higher value
Outline: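 Yeast strain cln2 rad14, bearing defects in cell cycle control and DNA repair, serves as the test system; values reflect growth inhibition compared with vehicle.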

[6] = NCI Yeast Anticancer Drug Screen. Data for the bub3 strain (AID 167); conditions: S. cerevisiae bub3 mutant strain, stronger effect = higher value
Outline: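 Mutant yeast screening strain plus compound; vehicle-treated cultures serve as the 0% inhibition reference.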

[7] = NCI Yeast Anticancer Drug Screen. Data for the wt2 strain (AID 169); conditions: S. cerevisiae wt2 strain growth inhibition, stronger effect = higher value
Outline: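 Treated yeast vs. vehicle-treated yeast: growth inhibition determined.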

[8] = NCI Yeast Anticancer Drug Screen. Data for the mlh1 strain (AID 171);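 further: 0% = growth of vehicle-treated control cultures of the same strain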; conditions: S. cerevisiae mlh1 strain growth inhibition, stronger effect = higher value
Outline: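 A yeast strain with a defined genetic lesion serves as the test organism. Cultures receive compound or vehicle, and growth is measured.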

[9] = NCI Yeast Anticancer Drug Screen. Data for the sgs1 strain (AID 173);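 further: 0% = growth of vehicle-only control cultures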; conditions: S. cerevisiae sgs1 mutant, stronger effect = higher value
Outline: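 A genetically defined yeast mutant is incubated with the test compound, and its growth is compared to that of the same strain given vehicle.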

[10] = NCI Yeast Anticancer Drug Screen. Data for the mlh1 rad18 strain (AID 175); conditions: S. cerevisiae mlh1 rad18 strain growth inhibition, stronger effect = higher value
Outline: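 Steps: expose repair-defective yeast to compound; measure growth; express inhibition against vehicle-treated controls.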

[11] = NCI Yeast Anticancer Drug Screen. Data for the rad18 strain (AID 177); conditions: S. cerevisiae rad18 mutant growth inhibition, stronger effect = higher value
Outline: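 Measured value is growth inhibition of a yeast strain bearing a DNA repair alteration, referenced to vehicle-treated cells.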

[12] = NCI Yeast Anticancer Drug Screen. Data for the rad52 strain (AID 147);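 further: 0% = growth of vehicle-treated control cultures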; conditions: S. cerevisiae rad52 mutant growth inhibition, stronger effect = higher value
Outline: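 Here a repair-compromised yeast strain receives each compound; its growth is then quantified and normalised to vehicle-only controls.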

[13] = NCI Yeast Anticancer Drug Screen. Data for the wt1 strain (AID 149);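 further: 0% = growth of vehicle-treated wt1 cultures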; conditions: S. cerevisiae wt1 strain (SPY 50644) growth inhibition, stronger effect = higher value
Outline: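 Each compound is tested on wt1 yeast and the loss of growth versus vehicle gives the inhibition value.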

[14] = NCI Yeast Anticancer Drug Screen. Data for the rad50EPP+ strain (AID 151);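 further: 0% = growth of vehicle-treated control cultures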; conditions: S. cerevisiae rad50 mutant strain, stronger effect = higher value
Outline: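 Read-out is yeast growth inhibition relative to vehicle; cells used were the rad50EPP+ strain.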

[15] = NCI Yeast Anticancer Drug Screen. Data for the mgt1 strain (AID 153); conditions: S. cerevisiae mgt1 mutant growth inhibition, stronger effect = higher value
Outline: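 Measured: inhibition of mgt1 yeast growth by compound, normalized to vehicle-treated cultures.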

[16] = NCI Yeast Anticancer Drug Screen. Data for the rad50 strain (AID 155);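 further: 0% = growth of vehicle-only cultures of the same strain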; conditions: S. cerevisiae rad50 strain growth inhibition, stronger effect = higher value
Outline: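 Vehicle-treated cultures provide the reference for the growth inhibition reported for compound-exposed, repair-deficient yeast.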

[17] = at 5.0 µM (retest, dose inferred, filed as 0.5)
[18] = at 50.0 µM (retest, dose inferred, filed as 5.0)

Measured: growth inhibition

C#CCN(Cc1ccc2nc(N)[nH]c(=O)c2c1)c1ccc(C(=O)NC(CCC(=O)O)C(=O)O)cc1 (stereo unspecified)
62% (inactive) and 82% (active): [3]; [18]
17% (inactive) and 78% (active): [5]; [18]
46% (inactive) and 78% (active): [10]; [18]
inactive: [1]; [17] 4% and -6% | [1]; at 11.0 µM 17% | [2]; at 1.2 µM -2% | [2]; at 3.7 µM 18% | [2]; at 11.0 µM 2% | [2]; at 33.0 µM 44% | [2]; at 100.0 µM 69% | [3]; [17] 20% and 3% | [3]; at 50.0 µM 67.4% and 35.9% | [4]; at 1.2 µM 3% | [4]; at 3.7 µM 6% | [4]; at 11.0 µM -14% | [4]; at 33.0 µM 1% | [4]; at 100.0 µM 28% | [5]; [17] 0% and 14% | [5]; at 50.0 µM 30.1% and 16.3% | [6]; at 1.2 µM -6% | [6]; at 3.7 µM -8% | [6]; [17] 12% and -11% | [6]; at 11.0 µM -18% | [6]; at 33.0 µM 3% | [6]; at 50.0 µM 63.9% and 36.5% | [6]; at 100.0 µM 43% | [7]; at 1.2 µM -9% | [7]; at 3.7 µM -9% | [7]; at 11.0 µM 11% | [7]; at 33.0 µM 21% | [7]; at 100.0 µM 28% | [8]; at 1.2 µM 14% | [8]; at 3.7 µM 14% | [8]; at 11.0 µM 19% | [8]; at 33.0 µM 41% | [8]; at 100.0 µM 55% | [9]; at 1.2 µM 24% | [9]; at 3.7 µM 35% | [9]; at 11.0 µM 36% | [9]; at 33.0 µM 64% | [10]; [17] 5% and -8% | [10]; at 50.0 µM 35% and 20.6% | [11]; at 1.2 µM -2% | [11]; at 3.7 µM -23% | [11]; at 11.0 µM -26% | [11]; at 33.0 µM 33% | [11]; at 100.0 µM 65%
active: [1]; at 33.0 µM 89% | [1]; [18] 92% and 98% | [1]; at 50.0 µM 92% and 89.9% | [1]; at 100.0 µM 92% | [6]; [18] 71% and 96% | [9]; at 100.0 µM 75%

NNC(=O)CCc1cc2ccccc2c2ccccc12
active: [12]; at 100.0 µM 99% | [13]; at 100.0 µM 99% | [15]; at 100.0 µM 99% | [16]; [18] 99% | [16]; at 50.0 µM 97.9% | [16]; at 100.0 µM 99% | [1]; [18] 99% | [1]; at 50.0 µM 98.8% | [1]; at 100.0 µM 99% | [2]; at 100.0 µM 99% | [3]; [18] 98% | [3]; at 50.0 µM 98.5% | [4]; at 100.0 µM 99% | [5]; [18] 98% | [5]; at 50.0 µM 98% | [6]; [18] 98% | [6]; at 50.0 µM 98.8% | [6]; at 100.0 µM 99% | [7]; at 100.0 µM 100% | [8]; at 100.0 µM 99% | [9]; at 100.0 µM 99% | [10]; [18] 98% | [10]; at 50.0 µM 98.5% | [11]; at 100.0 µM 99%
inactive: [12]; at 1.2 µM -15% | [12]; at 3.7 µM -10% | [12]; at 11.0 µM -5% | [12]; at 33.0 µM 26% | [13]; at 1.2 µM 3% | [13]; at 3.7 µM 2% | [13]; at 11.0 µM 9% | [13]; at 33.0 µM 4% | [14]; at 1.2 µM -8% | [14]; at 3.7 µM -21% | [14]; at 11.0 µM -16% | [14]; at 33.0 µM 28% | [14]; at 100.0 µM 50% | [15]; at 1.2 µM -3% | [15]; at 3.7 µM -8% | [15]; at 11.0 µM -2% | [15]; at 33.0 µM 1% | [16]; at 1.2 µM -13% | [16]; at 3.7 µM -16% | [16]; [17] 19% | [16]; at 11.0 µM -12% | [16]; at 33.0 µM 38% | [1]; at 1.2 µM -2% | [1]; at 3.7 µM -2% | [1]; [17] 12% | [1]; at 11.0 µM -2% | [1]; at 33.0 µM -2% | [2]; at 1.2 µM -2% | [2]; at 3.7 µM -1% | [2]; at 11.0 µM 23% | [2]; at 33.0 µM 31% | [3]; [17] 28% | [4]; at 1.2 µM -9% | [4]; at 3.7 µM -7% | [4]; at 11.0 µM -12% | [4]; at 33.0 µM -2% | [5]; [17] 11% | [6]; at 1.2 µM -7% | [6]; at 3.7 µM -8% | [6]; [17] 50% | [6]; at 11.0 µM -9% | [6]; at 33.0 µM 18% | [7]; at 1.2 µM -8% | [7]; at 3.7 µM 1% | [7]; at 11.0 µM 18% | [7]; at 33.0 µM 53% | [8]; at 1.2 µM -13% | [8]; at 3.7 µM -6% | [8]; at 11.0 µM -3% | [8]; at 33.0 µM 38% | [9]; at 1.2 µM -20% | [9]; at 3.7 µM -8% | [9]; at 11.0 µM 9% | [9]; at 33.0 µM 43% | [10]; [17] 45% | [11]; at 1.2 µM -6% | [11]; at 3.7 µM -5% | [11]; at 11.0 µM 0% | [11]; at 33.0 µM 30%
